PubChem BioAssay AID1159580 (chemical genetic matrix, 2015)
Values joined by “and” are separate entries in the source; they are usually repeats but may differ in a detail not shown here. Identical values can stand only once. In all, about 5,500 compounds went through this assay and about 2,000 (36%) were called active. Another 18% or so got no clear call; they are omitted. Cut-off read from the data, not from the text of the source: active = normalized growth mostly below about 0.91 (no sharp cut-off); inconclusive = no clear call, values can overlap the other calls; inactive = mostly above about 0.92. The list shows a part of the results.

Test: chemical genetic growth profiling, strain panel (AID 1159580);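 note: tested at 20 µM; growth read once vehicle control cultures reached saturation at 30 °C; 1 = growth at the plate median or of vehicle wells; lower values mean less growth of the strain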
Conditions: S. cerevisiae deletion strains, growth OD

Measured: normalized growth

CC1(C)C2CC[C@]3(C)C(C(=O)C=C4[C@@H]5C[C@@](C)(C(=O)O)CC[C@]5(C)CC[C@]43C)[C@@]2(C)CC[C@@H]1OC(=O)CCC(=O)O (stereo partly drawn)
inactive: locus YAL021C, strain ccr4, hits give low values 0.968 | locus YAL026C, strain drs2, hits give low values 0.981 | locus YAL030W, strain snc1, hits give low values 1 | locus YBL061C, strain skt5, hits give low values 0.99 | locus YBR009C, strain hhf1, hits give low values 1 | locus YBR021W, strain FUR4, hits give low values 0.981 | locus YBR023C, strain chs3, hits give low values 0.983 | locus YBR171W, strain sec66, hits give low values 0.975 | locus YBR229C, strain ROT2, hits give low values 1 | locus YBR231C, strain swc5, hits give low values 0.996 | locus YBR279W, strain paf1, hits give low values 0.976 | locus YCL011C, strain gbp2, hits give low values 0.963 | locus YCL016C, strain dcc1, hits give low values 0.979 | locus YCL029C, strain bik1, hits give low values 0.973 | locus YCL069W, strain vba3, hits give low values 1.02 | locus YCR088W, strain abp1, hits give low values 0.985 | locus YDL005C, strain med2, hits give low values 0.994 | locus YDL035C, strain GPR1, hits give low values 0.968 | locus YDL040C, strain nat1, hits give low values 0.988 | locus YDL074C, strain BRE1, hits give low values 1.02 | locus YDL101C, strain DUN1, hits give low values 1 | locus YDL134C, strain PPH21, hits give low values 0.966 | locus YDL185W, strain tfp1, hits give low values 0.958 | locus YDL192W, strain arf1, hits give low values 0.989 | locus YDR001C, strain nth1, hits give low values 0.983 | locus YDR069C, strain doa4, hits give low values 0.938 | locus YDR101C, strain arx1, hits give low values 0.994 | locus YDR137W, strain rgp1, hits give low values 0.911 | locus YDR159W, strain sac3, hits give low values 0.909 | locus YDR162C, strain NBP2, hits give low values 0.954 | locus YDR195W, strain ref2 1 | locus YDR297W, strain sur2, hits give low values 0.995 | locus YDR318W, strain mcm21, hits give low values 0.972 | locus YDR334W, strain swr1, hits give low values 0.991 | locus YDR335W, strain msn5, hits give low values 0.979 | locus YDR388W, hits give low values 1 | locus YDR392W, strain spt3, hits give low values 0.873 | locus YDR502C, strain sam2, hits give low values 0.99 | locus YEL003W, strain gim4, hits give low values 0.992 | locus YEL037C, strain rad23, hits give low values 0.986 | locus YEL061C, strain CIN8 (second series), hits give low values 0.988 | locus YEL061C, strain CIN8, hits give low values 0.999 | locus YER015W, strain faa2, hits give low values 0.989 | locus YER016W, strain bim1, hits give low values 0.975 | locus YER110C, hits give low values 0.982 | locus YER111C, strain swi4, hits give low values 0.968 | locus YER155C, strain BEM2 (second series), hits give low values 1.02 | locus YER155C, strain BEM2, hits give low values 1 | locus YER167W, strain BCK2, hits give low values 0.99 | locus YFR010W, strain ubp6, hits give low values 1.01 | locus YGL078C, strain dbp3, hits give low values 0.98 | locus YGL086W, strain mad1, hits give low values 0.999 | locus YGL167C, strain pmr1, hits give low values 0.987 | locus YGL173C, strain kem1, hits give low values 0.999 | locus YGL227W, strain vid30, hits give low values 0.982 | locus YGL240W, strain doc1, hits give low values 0.992 | locus YGL248W, strain PDE1, hits give low values 1.02 | locus YGL253W, strain hxk2, hits give low values 0.963 | locus YGR078C, strain PAC10, hits give low values 1.03 | locus YGR135W, strain pre9, hits give low values 0.96 | locus YGR229C, strain SMI1, hits give low values 0.999 | locus YGR252W, strain gcn5, hits give low values 1.04 | locus YHR013C, strain ard1, hits give low values 0.995 | locus YHR027C, strain rpn1, hits give low values 1 | locus YHR030C, strain SLT2, hits give low values 0.984 and 1.06 | locus YHR079C, strain IRE1 (second series), hits give low values 0.979 | locus YHR079C, strain IRE1, hits give low values 1.08 | locus YHR094C, strain hxt1, hits give low values 0.987 | locus YHR129C, strain ARP1, hits give low values 0.991 | locus YHR142W, strain chs7, hits give low values 0.955 | locus YHR200W, strain rpn10, hits give low values 0.958 | locus YIL066C, strain RNR3, hits give low values 0.983 | locus YIL073C, strain SPO22, hits give low values 0.91 | locus YIL125W, strain kgd1, hits give low values 1 | locus YIR030C, strain dcg1, hits give low values 0.98 | locus YJL092W, strain hpr5, hits give low values 1 | locus YJL095W, strain BCK1 (second series), hits give low values 1 | locus YJL095W, strain BCK1, hits give low values 1.03 | locus YJL115W, strain asf1, hits give low values 0.983 | locus YJL129C, strain trk1, hits give low values 0.936 | locus YJL134W, strain LCB3, hits give low values 0.99 | locus YJL154C, strain vps35, hits give low values 0.987 | locus YJL164C, strain tpk1, hits give low values 0.982 | locus YJL166W, strain qcr8, hits give low values 0.999 | locus YJL168C, strain set2, hits give low values 0.997 | locus YJL187C, strain SWE1 (second series), hits give low values 1.02 | locus YJR043C, strain POL32, hits give low values 1.01 | locus YJR066W, strain TOR1, hits give low values 1.01
